# Shown are actives, neighbours in structure and some others; about 4.2% of the full set was active somewhere.
# TIM10 inh = growth inhibitors of TIM10 yeast strain | S. cerevisiae TIM10 strain growth, BacTiter-Glo luminescence, 24 h | inhibition, % at 10 µM | actives 1.4% (n = 330,000) | AID 463195;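 active means inhibition of 40% or more at the single tested concentration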;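 further: wild-type TIM10 isogenic control strain grown at permissive 25 °C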
# NALP3 yeast inh = NALP3 inhibition in yeast. Yeast reconstituted NLRP3/ASC/caspase-1, beta-gal luminescence, 24 h. inhibition, % at 10 µM. actives 0.39% (n = 330,000). AID 2825;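 active means inhibition of 50% or more; inactive means inhibition below 50%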;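 further: plate controls were induced DMSO wells for no effect and uninduced yeast grown without galactose for full effect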
# tim10-1 inh = inhibits growth of tim10-1 mutant yeast; S. cerevisiae tim10-1 ts strain growth, BacTiter-Glo, 24 h; actives 2.2% (n = 330,000); AID 463190; inhibition, % at 20 µM;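 active means inhibition of at least 40%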;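 further: mutant grown at 25 °C; 0% = DMSO wells with yeast and 100% = wells holding no yeast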
# tim23-1 inh = inhibits growth of tim23-1 mutant yeast | S. cerevisiae tim23-1 growth, BacTiter-Glo luminescence, 24 h | inhibition, % at 20 µM | actives 1.3% (n = 330,000) | AID 463212;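 active means growth inhibition of the mutant yeast at or above 50%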;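 further: temperature-sensitive mutant grown at 25 °C; plate controls were DMSO-treated mutant yeast for no effect and medium wells lacking yeast for full effect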
# V-ATPase pHluor = yeast V-ATPase proton transport regulation by pHLuorin. S. cerevisiae, pHLuorin cytosolic pH fluorescence. actives 0.37% (n = 350,000). response, % at 10 µM; in the data active means response mostly above about 7.3%, no sharp cut-off; inactive means mostly below about 5.4%; further: actives read high
# NALP1 yeast inh = NALP1 inhibition; S. cerevisiae NALP1/ASC/caspase-1 growth, X-gal OD620, 72 h; inhibition, % at 10 µM; actives 0.61% (n = 280,000); AID 2071; in the data active means inhibition mostly above about 24%, no sharp cut-off; inactive means mostly below about 32%
# TIM10 conf = confirmation of TIM10 yeast growth inhibitors | shares compounds with TIM10 inh | S. cerevisiae tim10 strain growth, BacTiter-Glo luminescence, 24 h | inhibition, % at 10 µM | actives 63% (n = 4,600) | AID 463215;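 active means inhibition of yeast growth at or above a set limit in either of two replicates at 10 µM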;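 further: this counterscreen used the strain with wild-type TIM10; 0% = yeast with DMSO and 100% = medium wells lacking yeast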
# * = called active by the depositor; / = no result given.
SMILES,TIM10 inh,NALP3 yeast inh,tim10-1 inh,tim23-1 inh,V-ATPase pHluor,NALP1 yeast inh,TIM10 conf
Cc1ccc(C(=O)Nc2nnc(S(=O)(=O)N3CCC(C)CC3)s2)cc1,13,3,15,15,-2,18,/
CCOC(=O)C1=C(N)Oc2ccc3ccccc3c2C1c1cccnc1 (stereo not drawn),46*,-2,27,11,-3,-5,-6
O=C(Nc1cccc(O)c1)c1ccccc1,40*,8,16,26,-2,28,-10
Oc1ccc(CN2CCc3ccccc3C2)c2cccnc12,41*,43,8,12,0,/,26
Nc1c(-c2ccccc2)cnn1-c1ccccc1,-25,15,-21,9,-14,10,/
CCOC(=O)Cn1nc(NC(=O)COc2ccc(F)cc2)cc1C,-1,5,-5,10,-3,-6,/
C=CCn1c2ccccc2c(=O)c2cc(C#Cc3ccccn3)ccc21,-9,1,5,20,3,/,/
CC(C)c1ccccc1NC(=S)NC1CCCCC1,46*,5,37,14,1,-6,25
O=C(Oc1ccc2[nH]cc(CCN3C(=O)c4ccccc4C3=O)c2c1)c1ccco1,43*,24,31,30,-2,28,39*
COc1cc2nc(-c3ccc(Br)o3)oc(=O)c2cc1OC,31,21,27,19,0,3,/
CCOC(=O)N1CCC(N2Cc3cccc(C(=O)Nc4ccc(F)cc4)c3C2=O)CC1,42*,20,37,30,-1,17,30
Cc1ccc(/C=N/NC(=O)CSc2nc3ccccc3[nH]2)o1,10,-1,3,2,-1,8,/
C/C(=N\Nc1ccc(S(=O)(=O)N2CCCCC2)cn1)c1cccc(Br)c1,41*,12,25,45,1,/,45*
COc1ccccc1N1CC(C(=O)OCC(=O)c2ccc(F)cc2)CC1=O (stereo not drawn),13,-1,15,18,1,19,/
COc1ccccc1NS(=O)(=O)c1cc(NC(=O)c2ccc(Cl)nc2)ccc1Cl,25,-3,19,16,-2,15,/
CCN(Cc1ccccc1)c1ccc(/C=N/NC(=S)NC(C)C)cc1,43*,19,36,29,2,/,45*
COc1ccc(S(=O)(=O)n2nc(OC(=O)c3ccccc3Br)cc2N)cc1,50*,5,35,30,-2,-25,19
COc1cc(/C=C2/C(=N)N3N=C(CC(=O)N4CCOCC4)SC3=NC2=O)ccc1OCc1ccc(F)cc1,4,7,19,20,2,-13,/
CC1CCc2nc(NC(=O)Cc3cccs3)sc2C1 (stereo not drawn),29,48,39,49,0,20,/
CC(NC(=O)/C(C#N)=C/c1ccc(Cl)c([N+](=O)[O-])c1)c1ccccc1 (stereo not drawn),63*,15,20,-91,/,57,57*
CC(/C=N/Nc1nc(C)cc(=O)[nH]1)=C\c1ccccc1,17,18,29,13,1,0,/
CCCn1cnc2cc(NC(=O)c3cccs3)ccc21,61*,40,24,49,-2,-25,42*
CCOC(=O)c1cc2c(ccc3ccccc32)oc1=O,47*,6,22,26,1,-21,49*
Cc1nnc(NC(=O)C2CCCO2)s1 (stereo not drawn),6,15,9,2,-1,8,/
COc1ccc(/C=C2/CCc3ccccc3C2=O)cc1CN1CCOCC1,26,30,13,25,-1,44,/
SMILES,TIM10 inh,NALP3 yeast inh,tim10-1 inh,tim23-1 inh,V-ATPase pHluor,NALP1 yeast inh,TIM10 conf
CN(C(=O)CSCC(=O)O)C1CCCCC1,4,1,3,11,1,10,/
O=C(Nc1ccc(S(=O)(=O)N2CCCCC2)cc1)c1ccccc1Cl,45*,26,37,26,-2,-5,39*
CC1CCN(c2ccccc2NC(=S)NC(=O)c2ccco2)CC1,43*,-1,34,34,/,/,40*
O=C(NNC(=O)C1CCN(S(=O)(=O)c2cccc(Cl)c2)CC1)C1CC1,-2,2,12,7,1,/,/
O=C(Nc1cccnc1)c1cc(Br)c(Br)s1,10,9,-5,-4,2,/,/
O=C(CN1C(=O)COc2ccccc21)NCCCN1CCOCC1,-10,10,-16,2,-1,24,/
COc1cnc(-c2ccccn2)nc1Sc1c(Cl)cccc1Cl,50*,12,34,19,-2,-4,38*
COc1ccccc1C(=O)NCCC(=O)NNC(=O)c1ccccc1O,96*,0,-3,8,0,/,-8
CCOC(=O)c1ccc(-c2ccc(C=O)o2)cc1,-6,17,-11,21,-1,10,/
O=C(c1ccc(Cn2c(=S)[nH]c3ccccc3c2=O)cc1)N1CCN(c2ccccn2)CC1,73*,14,20,30,1,0,4
Cc1ccc(-c2[nH]nc3c2C(c2ccoc2)C(C#N)=C(N)O3)cc1C (stereo not drawn),41*,6,39,42,5,-12,30
CCC(C)NC(=O)NCc1ccccc1F (stereo not drawn),-4,-1,1,14,2,6,/
COC(=O)c1ccc(NC(=S)NC2CCc3ccccc32)cc1 (stereo not drawn),47*,11,34,11,-4,12,31*
O=C(N[C@@H](Cc1ccccc1)c1nc2ccccc2[nH]1)c1cc([N+](=O)[O-])ccc1Cl,9,4,21,12,4,25,/
COc1ccc(-c2csc(NC(=O)CSCc3c(C)noc3C)n2)c(OC)c1,83*,23,11,18,-1,/,-9
CSc1nc(-c2ccc(Cl)cc2)nn1C(=O)c1ccccc1,24,14,9,26,1,31,/
O=C(O)CCC(=O)c1ccc2ccc3cccc4ccc1c2c34,32,22,39,38,/,5,/
CCOC(=O)Nc1cccc(OCC(=O)Nc2ccccc2OC)c1,42*,16,34,46,5,/,15
CC(c1ccccc1)n1cnc2ccccc2c1=O (stereo not drawn),-13,-9,0,15,1,-11,/
COc1cc(OC)c(N2CC(C(=O)Nc3cccc(C(=O)NC4CC4)c3)CC2=O)cc1Cl (stereo not drawn),82*,-10,-1,-4,-1,/,-4
N/C(=N/O)c1nc(N2CCCC2)nc(N(c2ccccc2)c2ccccc2)n1,53*,-15,33,48,4,29,36*
Cn1c(SCC(=O)N(Cc2ccccc2)C(C)(C)C)nc2ccccc21,40*,15,33,49,2,-3,24
CCOc1ccc(S(=O)(=O)NCc2cccs2)cc1,8,14,23,21,-5,18,/

# Screening data as filed in PubChem BioAssay.
